Shown is part of a subset that was picked to be rich in hits.
ST2 IL33 inh: inhibitors of human ST2 (IL1RL1) binding to IL-33; 2.3% of 78,000 active; Q01638; AlphaLISA ST2-Fc/biotin-IL-33 interaction, 1 h; inhibition, % for hits at 17 µM; in the data active = inhibition above about 30%
Target sequence (Q01638 whole entry, looked up): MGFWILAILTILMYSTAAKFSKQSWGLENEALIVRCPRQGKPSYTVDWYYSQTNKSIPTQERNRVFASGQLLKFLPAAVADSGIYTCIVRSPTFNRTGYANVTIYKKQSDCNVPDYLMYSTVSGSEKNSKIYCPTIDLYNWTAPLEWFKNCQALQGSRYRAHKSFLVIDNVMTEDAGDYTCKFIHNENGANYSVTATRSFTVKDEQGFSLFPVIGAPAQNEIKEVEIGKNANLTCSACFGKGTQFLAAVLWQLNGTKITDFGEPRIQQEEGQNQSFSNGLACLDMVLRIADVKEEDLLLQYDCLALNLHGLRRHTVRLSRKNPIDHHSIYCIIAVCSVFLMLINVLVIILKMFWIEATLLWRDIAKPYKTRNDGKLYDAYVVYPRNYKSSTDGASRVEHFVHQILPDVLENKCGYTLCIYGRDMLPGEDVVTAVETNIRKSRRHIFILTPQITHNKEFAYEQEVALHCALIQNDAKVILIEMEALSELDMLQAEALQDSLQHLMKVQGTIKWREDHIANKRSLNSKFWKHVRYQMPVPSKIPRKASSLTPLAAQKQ
Starred values were filed as active, the others as inactive; i = inactive; ! = repeats disagree.

SMILES	ST2 IL33 inh
Cn1c(C(=O)N2CCCC3(CNC(=O)O3)C2)cc2c(Cl)cccc21 (configuration not stated)	i
Cc1cccc(NC(c2ccc(F)cc2)c2ccc3cccnc3c2O)n1 (configuration not stated)	30%*
CNc1nc(C(=O)N2CCC3(CCCN(C)CC3)CC2)cs1	i
CCn1c(=O)n(-c2ccc(C)c(C)c2)c2nc(-c3ccc(F)cc3)nc(C(N)=O)c21	i
CC(C)NC(=O)C[C@@H]1O[C@H](Cn2cc(COc3ccccc3)nn2)[C@@H](O)[C@H]1O	i
CC1CCCCN1CC(O)COc1c(F)cc(Br)cc1F (configuration not stated)	i
COc1ccc(C2NC(C(=O)O)CS2)cc1CSc1ccccn1 (configuration not stated)	i
CCOc1ccc(NC2=NS(=O)(=O)c3ccccc32)cc1	i
CCOc1ccc(C2CC(=O)N3CN(c4ccc(Cl)cc4)CSC3=C2C#N)cc1OC (configuration not stated)	i
CCOc1ccc(C(C)=O)cc1N1C(=O)[C@@H]2C3C=CC([C@@H]2C1=O)C31CC1	i
CCCC1COCCN1C(=O)c1cc(=O)c2ccccc2o1 (configuration not stated)	40%*
COc1ccc2nc(SCCc3ccccc3)nc(C)c2c1	i
Cc1ccc(NC(=O)c2ccccc2NC(=O)c2ccco2)cc1C	i
O=C1NN(c2ccc(Br)cc2)C(=O)/C1=C\c1cccn1-c1ccc([N+](=O)[O-])cc1	33%*
CCOC(=O)c1c(N)n(-c2ccc(C)cc2C)c2nc3ccccc3nc12	i
CCOc1cc(/C=C2/NC(=O)NC2=O)c(Br)cc1O	i
COc1cccc(-c2nc3ccc(C(=O)NCCN4CCCC4=O)cc3o2)c1	i
N#Cc1cc2c(=O)n3ccccc3nc2n(Cc2ccccc2)c1=N	i
CC(C)C(=O)Nc1cc2c(cc1C(=O)c1ccccc1Cl)OCCO2	i
O=C(Nc1ccc(F)cc1F)c1oc(=O)c2ccccc2c1-c1ccccc1	i
COc1ccc2c(c1)CCc1c(C(=O)Nc3cc(OC)c(OC)c(OC)c3)noc1-2	i
Nc1cccc2c1C(=O)N(c1ccc(Cl)cc1)C2=O	i
O=C(COc1ccccc1Cl)NCCO	i
COc1ccc(CNC(=O)c2ccc3c(c2)ncn3C2CCCC2)c(OC)c1	i
Cc1ccc(-c2nnc3s/c(=C\c4ccc([N+](=O)[O-])cc4)c(=O)n23)cc1	i
SMILES	ST2 IL33 inh
c1ccc2oc(CN3Cc4[nH]cnc4C[C@H]3c3nc(-c4ccc5c(c4)OCO5)no3)cc2c1	61%*
CCN(CC)S(=O)(=O)N1CCOC(c2ccc(Cl)c(Cl)c2)C1 (configuration not stated)	i
CC(=O)Nc1ccc(N2CCOCC2)cc1	i
O=C(Nc1cccc(F)c1)c1cc(F)c(F)cc1Cl	i
COc1ccc(C(Nc2cc(C)ccn2)c2ccc3ccc(C)nc3c2O)cc1OC (configuration not stated)	i
CC1CN(c2ccccc2)CCN1C(=O)CCN1CCCCCC1=O (configuration not stated)	i
Cc1cccc(C(=O)n2nc(C)c(Sc3ccc([N+](=O)[O-])cc3)c2C)c1	30%*
COc1ccc(Nc2cc(C)nc(Nc3ccc(NC(=O)CC4CCCC4)cc3)n2)cc1	30%*
CC(=O)c1ccc(N2CCN(S(=O)(=O)c3c(C)n[nH]c3C)CC2)cc1	i
O=[N+]([O-])c1ccc(S(=O)(=O)c2nc3ccccc3s2)c(Cl)c1	54%*
CCOc1ccc(S(=O)(=O)N=C2C=C(Nc3ccc(O)cc3)C(=O)c3ccccc32)cc1	84%*
Cn1cc(-c2cc(C(=O)N3CCCN(c4ncccn4)CC3)c3ccccc3n2)cn1	i
Cc1ccccc1OCC(=O)Nc1ncc(Cc2ccc(Cl)cc2)s1	i
Cc1cc(C)n(CCC(=O)NCCc2c[nH]c3ccccc23)c(=O)n1	i
O=C(Cn1c(=O)n(-c2ccc(F)cc2)c(=O)c2sccc21)Nc1ccc(F)cc1	i
Cc1ccc(C)c(S(=O)(=O)N2CCN(c3nc(C)cc(Nc4ccccc4)n3)CC2)c1	i
COc1cccc(C(=O)Nc2cc(C)ccc2O)c1	i
CCOc1ccc(N=c2scc(-c3ccc(C)cc3)n2C)cc1	43%*
CCOc1ccc(C2C(C(=O)c3cccs3)=C(O)C(=O)N2CCCN2CCOCC2)cc1 (configuration not stated)	i
CCCCOc1ccc(S(=O)(=O)N2CCSC2c2ccc(OC)cc2)cc1 (configuration not stated)	i
COc1ccc2oc(=Nc3ccc(Cl)cc3Cl)c(C(=O)NC(C)=O)cc2c1	33%*
Cc1cc(N(C)C)nc(Nc2ccc(NC(=O)CCC3CCCC3)cc2)n1	i
CC(=O)N1CCC(N2C[C@H](O)C[C@H]2c2nc(CS(=O)(=O)c3ccc(F)cc3)no2)CC1	i
N=C1S/C(=C\c2ccc(N3CCOCC3)cc2)C(=O)N1c1ccc(Br)cc1	32%*
Cc1cccc(C2=N/C(=C\c3cccc(C(F)(F)F)c3)C(=O)O2)c1	32%*
SMILES	ST2 IL33 inh
CCCN(CCC)C(=O)CN(C)S(=O)(=O)c1ccc2c(c1)CCC(=O)N2	i
Cc1ccc(C2=N/C(=C\c3ccc(N(C)C)cc3)C(=O)O2)cc1[N+](=O)[O-]	30%*
Cc1ccccc1NC1=CC(=NS(=O)(=O)c2ccc(F)cc2)c2ccccc2C1=O	77%*
COc1ccccc1C(=O)N1CCN(Cc2cnn3cccnc23)CC1	i
O[C@H]1[C@H](NCc2ccc(OC(F)(F)F)cc2)[C@H]2CO[C@H](O2)[C@@H]1N1CCOCC1	64%*
O=S(=O)(c1cccc(C(F)(F)F)c1)N1CCSC1c1ccc(Cl)cc1 (configuration not stated)	i
COc1cc(C)c(/C=C2/N=C(c3ccccc3)OC2=O)cc1C(C)C	i
CC(C)Oc1cccc(C(=O)Nc2cc(-c3nc4ncccc4o3)ccc2Cl)c1	i
CN(C)c1ccc(-c2nc3cc(N=Cc4cc([N+](=O)[O-])cc([N+](=O)[O-])c4O)ccc3o2)cc1	i
CN(CC(=O)Nc1ccc(Br)cc1F)S(=O)(=O)c1ccc2c(c1)CCC(=O)N2	i
O=[N+]([O-])c1ccc(-n2ccc3ccccc32)cc1	32%*
CCOc1ccc(N2C(=O)C3C(c4cccs4)NC(Cc4ccccc4)(C(=O)O)C3C2=O)cc1 (configuration not stated)	i
CCCOc1ccc(/C=c2\sc3nc(=O)c(C)nn3c2=O)cc1	i
O=C(NCc1ccccn1)C1CC(=O)N(CCc2ccccc2)C1 (configuration not stated)	i
COc1ccc(OC)c(C2C(C(=O)OC3CC(C)CCC3C(C)C)=C(C)Nc3ncnn32)c1 (configuration not stated)	i
O=C(c1ccc(O)cc1)c1c(O)cc(O)c([C@@H]2O[C@H](CO)[C@@H](O)[C@H](O)[C@H]2O)c1O	i
O=C1CCCC2=C1C(c1ccc(OCc3ccc([N+](=O)[O-])cc3)cc1)C1=C(CCCC1=O)N2	i
COC(=O)C1C(=O)C2=C(CC1C)NC(C)=C(C(=O)OCCOC(C)C)C2c1ccccc1F (configuration not stated)	i
CN(C)c1ccc(CN2CCc3c([nH]c4ccccc34)C2)cc1	32%*
COCC(=O)N(C)C(Cc1ccc(F)cc1)C1CCN(C(=O)c2ccc(-c3ccccc3)cc2)CC1 (configuration not stated)	i
COc1nccnc1NS(=O)(=O)c1ccc(NC(=O)COc2cc(C)c(Cl)c(C)c2)cc1	i
COc1ccc(C(=O)C(OC(=O)c2cc3ccccc3oc2=O)c2ccccc2)cc1 (configuration not stated)	i
O=C1c2ccccc2C(=O)c2c1nc1n2CCOC1	i
CC(C)C(C(=O)NC1CCCCC1)N1C(=O)c2ccccc2C1=O (configuration not stated)	i
Cn1c(=O)cc2c3c(c(N4CCCCC4)ccc31)C(=O)c1ccccc1-2	44%*
SMILES	ST2 IL33 inh
CN1C[C@H](O)[C@@H](O)[C@H](O)[C@H]1CO	i
Cc1nc(CC(=O)N2CCc3c(cnc(C)c3CNC(=O)/C=C/c3cccs3)C2)cs1	30%*
CC1=C(C(=O)Nc2cc(C)ccn2)C(c2cccc(Cl)c2)C2=C(CC(C)(C)CC2=O)N1 (configuration not stated)	i
N#Cc1c(N)n(-c2cccc(F)c2)c2nc3ccccc3nc12	i
CCC(C)n1c(=N)c(C(=O)NCCCOC)cc2c(=O)n3cccc(C)c3nc21 (configuration not stated)	i
CC1CC(C)CN(S(=O)(=O)c2cc(Cl)ccc2Cl)C1 (configuration not stated)	i
O=C(N[C@H]1C[C@H]2C(=O)NC[C@@H](CCC(=O)N3CCN(c4ccccn4)CC3)N2C1)C1CC1	i
